Test results published in PubChem BioAssay (Tox21).
Several values for one entry are separate records, joined by “and”; a condition that tells them apart may be missing. Equal entries are not always repeated. Records with an inconclusive call do not appear. Activity calls are given as the source filed them. Calls come from the whole dose curve; as a rule, active = well fitted curve in the direction sought with a large enough effect in the repeat runs; inconclusive = weak or mixed curves; inactive = no such curve, though single readings can be large; an effect the other way counts as inactive or inconclusive.

Experiments:
[1] = qHTS RealTime-Glo MT Cell Viability Assay in HepG2 cells - 8 hour (AID 1224873); note: nearly all actives have a fitted effect of over 55% in size
In short: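 Real-time viability: cells seeded at 600 per well together with NanoLuc and cell-permeant prosubstrate, compounds added after 5 h incubation. Luminescence tracked at 0, 8, 16, 24, 32 and 40 h of exposure.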

[2] = qHTS RealTime-Glo MT Cell Viability Assay in HEK293 cells - 40 hour (AID 1224874); details: RealTime-Glo luminescence; max response: hits give low values; note: potency is the fitted concentration of half-maximal effect; nearly all actives have a fitted effect of over 50% in size
In short: (§1)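 600 cells/well were plated with the nonlytic NanoLuc/prosubstrate reagent, pre-incubated 5 h, then given 23 nL of compound in DMSO. Incubation at 37 C for 40 h, with luminescence from viable-cell-reduced substrate read repeatedly from 0 h.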

[3] = A CellTox Green Cytotoxicity Assay to monitor cytotoxicity in HepG2 cells - 16 hour (AID 1224876); note: nearly all actives have a fitted effect of over 45% in size; note: potency is the fitted concentration of half-maximal effect
In short: (§2)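 HepG2 cells, 600/well, preincubated 5 h with CellTox Green dye, then exposed to Tox21 compounds in DMSO at 37 C for up to 40 h. Dead-cell DNA fluorescence read at the indicated time point.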

[4] = qHTS RealTime-Glo MT Cell Viability Assay in HepG2 cells - 32 hour (AID 1224877); note: nearly all actives have a fitted effect of over 55% in size; note: potency is the fitted concentration of half-maximal effect
In short: (§3)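 HepG2 cells were seeded at 600 cells/well together with NanoLuc luciferase and a cell-permeant prosubstrate, preincubated 5 h at 37 C/5% CO2, then pin-dosed with compounds in DMSO. Nonlytic luminescence from viable cells was read at each time point.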

[5] = A CellTox Green Cytotoxicity Assay to monitor cytotoxicity in HepG2 cells - 24 hour (AID 1224878); note: nearly all actives have a fitted effect of over 45% in size; note: potency is the fitted concentration of half-maximal effect
In short: as §2

[6] = qHTS RealTime-Glo MT Cell Viability Assay in HEK293 cells - 0 hour (AID 1224880); note: nearly all actives have a fitted effect of over 45% in size; note: potency is the fitted concentration of half-maximal effect
In short: as §1

[7] = A CellTox Green Cytotoxicity Assay to monitor cytotoxicity in HepG2 cells - 0 hour (AID 1224882); note: nearly all actives have a fitted effect of over 35% in size
In short: as §2

[8] = A CellTox Green Cytotoxicity Assay to monitor cytotoxicity in HepG2 cells - 32 hour (AID 1224883); note: nearly all actives have a fitted effect of over 50% in size; note: potency is the fitted concentration of half-maximal effect
In short: as §2

[9] = A CellTox Green Cytotoxicity Assay to monitor cytotoxicity in HEK293 cells - 8 hour (AID 1224884); note: nearly all actives have a fitted effect of over 35% in size
In short: (§4)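 HEK293 cells, 600/well, were preincubated 5 hours and then exposed to compounds at 37 C for up to 40 hours. A cell-impermeant cyanine dye staining dead-cell DNA was read by fluorescence at 0, 8, 16, 24, 32 and 40 h time points.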

[10] = qHTS RealTime-Glo MT Cell Viability Assay in HepG2 cells - 16 hour (AID 1224885); note: nearly all actives have a fitted effect of over 50% in size
In short: as §3

[11] = qHTS RealTime-Glo MT Cell Viability Assay in HEK293 cells - 8 hour (AID 1224887); note: nearly all actives have a fitted effect of over 50% in size; note: potency is the fitted concentration of half-maximal effect
In short: as §1

[12] = A CellTox Green Cytotoxicity Assay to monitor cytotoxicity in HEK293 cells - 16 hour (AID 1224888); note: nearly all actives have a fitted effect of over 35% in size
In short: as §4

[13] = qHTS RealTime-Glo MT Cell Viability Assay in HepG2 cells - 0 hour (AID 1224889); note: nearly all actives have a fitted effect of over 50% in size; note: potency is the fitted concentration of half-maximal effect
In short: as §3

[14] = A CellTox Green Cytotoxicity Assay to monitor cytotoxicity in HepG2 cells - 8 hour (AID 1224890); note: nearly all actives have a fitted effect of over 45% in size
In short: as §2

[15] = A CellTox Green Cytotoxicity Assay to monitor cytotoxicity in HEK293 cells - 24 hour (AID 1224875)
In short: as §4

[16] = A CellTox Green Cytotoxicity Assay to monitor cytotoxicity in HEK293 cells - 32 hour (AID 1224881); note: nearly all actives have a fitted effect of over 40% in size
In short: as §4

[17] = qHTS assay to identify small molecule antagonists of the estrogen receptor alpha (ER-alpha) signaling pathway using the BG1 cell line in the presence of 0.1 nM 17-beta-estradiol - cell viability counter screen (AID 1259241); note: nearly all actives have a fitted effect of over 40% in size
In short: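 Viability in VM7Luc4E2 cells after 22 hr compound exposure under 0.1 nM 17beta-estradiol stimulation, by CellTiter-Fluor.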

[18] = qHTS RealTime-Glo MT Cell Viability Assay in HEK293 cells - 24 hour (AID 1224886); note: nearly all actives have a fitted effect of over 50% in size; note: potency is the fitted concentration of half-maximal effect
In short: (§5)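 HEK293 cells were seeded at 600 cells/well together with NanoLuc luciferase and cell-permeant prosubstrate, preincubated 5 h at 37 C/5% CO2, then given compound in DMSO by pintool. Luminescence from viable-cell prosubstrate reduction was read repeatedly over 40 h.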

[19] = A CellTox Green Cytotoxicity Assay to monitor cytotoxicity in HepG2 cells - 40 hour (AID 1224879); note: nearly all actives have a fitted effect of over 40% in size; note: potency is the fitted concentration of half-maximal effect
In short: as §2

[20] = qHTS RealTime-Glo MT Cell Viability Assay in HEK293 cells - 16 hour (AID 1224872); note: nearly all actives have a fitted effect of over 50% in size; note: potency is the fitted concentration of half-maximal effect
In short: as §5

Measured: Potency

CC(COc1ccc(C(C)(C)C)cc1)OS(=O)OCCCl (configuration not stated)
active: [2] 0.391 µM
not listed: [15] | [16] | [17] | [18] | [19] | [20]
inactive: all other assays above

CC(=O)[C@H]1CC[C@H]2[C@@H]3C[C@H](C)C4=CC(=O)CC[C@]4(C)[C@H]3[C@@H](O)C[C@]12C
active: [6] 1.69 µM | [13] 0.379 µM
not listed: [2] | [18] | [19] | [20]
inactive: all other assays above

Cc1occc1C(=O)Nc1ccc(C(=O)N2CCC(F)(F)/C(=C\C(=O)N3CCC(N4CCCCC4)CC3)c3ccccc32)cc1
active: [2] 6.83 µM | [18] 5.43 µM
not listed: [8] | [11] | [17] | [19] | [20]
inactive: all other assays above

CCCCCCCCCCCC(=O)[O][Sn]([CH2]CCC)([CH2]CCC)[O]C(=O)CCCCCCCCCCC
active: [2] 7.56 µM | [4] 19 µM | [5] 19 µM | [19] 16.9 µM | [8] 19 µM | [18] 7.56 µM
not listed: [3] | [10] | [16] | [20]
inactive: all other assays above

O=C(Nc1ccc([N+](=O)[O-])cc1)Nc1ccc([N+](=O)[O-])cc1
inactive: [1] | [15] | [3] | [6] | [7] | [9] | [12] | [13] | [14]
active: [2] 7.56 µM | [19] 23.9 µM

COc1cc2c(N3CCN(C(=O)Nc4ccc(OC(C)C)cc4)CC3)ncnc2cc1OCCCN1CCCCC1
active: [2] 9.52 µM | [8] 26.8 µM | [18] 9.52 µM
not listed: [5] | [11] | [17] | [19] | [20]
inactive: all other assays above

CCOc1cc(N)c(Cl)cc1C(=O)NCC1CN(Cc2ccc(F)cc2)CCO1 (configuration not stated)
active: [20] 16.9 µM | [2] 16.9 µM | [18] 15.1 µM | [11] 19 µM
not listed: [1] | [10] | [13] | [15] | [19]
inactive: all other assays above

COCc1c(C(C)C)nc(C(C)C)c(/C=C/[C@@H](O)C[C@@H](O)CC(=O)O)c1-c1ccc(F)cc1
inactive: [3] | [16] | [7] | [9] | [12] | [14] | [17]
active: [5] 301 nM and 4.32 µM | [19] 379 nM and 4.84 µM | [8] 338 nM and 4.84 µM

COc1cc2ncnc(Nc3ccc(F)c(Cl)c3)c2cc1OCCCN1CCOCC1
active: [20] 9.52 µM | [2] 10.7 µM | [3] 23.9 µM | [4] 23.9 µM | [5] 23.9 µM | [19] 23.9 µM | [8] 23.9 µM | [18] 9.52 µM | [11] 10.7 µM
inactive: [7] | [9] | [12] | [17]

NC(=O)N(O)[C@@H]1C=C[C@H](Oc2cccc(Oc3ccc(F)cc3)c2)C1
active: [2] 19.5 µM | [5] 38.9 µM | [19] 38.9 µM | [8] 38.9 µM | [18] 15.5 µM
inactive: [4] | [6] | [7] | [9] | [10] | [12] | [13]

CC1CC(=O)NN=C1c1ccc(NCC(C)(C)NCC(O)COc2cc(Cl)ccc2C#N)cc1 (configuration not stated)
not listed: [2] | [18] | [20]
inactive: all other assays above

CN1CCN(CCCN2c3ccccc3Sc3ccc(S(=O)(=O)N(C)C)cc32)CC1
active: [3] 23.9 µM | [5] 26.8 µM | [8] 26.8 µM
inactive: [1] | [7] | [9] | [12] | [17]

CN(C)C(=O)Nc1ccc(Oc2ccc(Cl)cc2)cc1
active: [2] 34.7 µM
not listed: [3] | [5] | [8] | [11] | [18] | [19] | [20]
inactive: all other assays above

CCc1c2c(nc3ccc(OC(=O)N4CCC(N5CCCCC5)CC4)cc13)-c1cc3c(c(=O)n1C2)COC(=O)[C@]3(O)CC
active: [2] 2.39 µM | [18] 2.68 µM
not listed: [8] | [19] | [20]
inactive: all other assays above

CSc1ccc(Oc2ccc(S(N)(=O)=O)cc2CN(C)C)cc1C
active: [2] 38.9 µM | [18] 49 µM
inactive: [1] | [15] | [4] | [16] | [7] | [9] | [10] | [13] | [14] | [17]

COCCOC(=O)C1=C(C)NC(C)=C(C(=O)OC/C=C/c2ccccc2)C1c1cccc([N+](=O)[O-])c1 (configuration not stated)
active: [6] 5.35 µM | [13] 6.74 µM
not listed: [1] | [2] | [3] | [4] | [10] | [11] | [16]
inactive: all other assays above
